Reference: paper PMC5540273 (PLoS ONE, 2017)

How the values were obtained:
Conditions in all cases: concentration: 1 μM, replicates: in singlicate; n = 1
PCTK2 = system: T1, PCTK2
T1 construct: gene CDK17

PCTK3 = system: T2, PCTK3
T2 construct: gene CDK18

PDGFRA = system: PDGFRA
PDGFRB = system: PDGFRB
PDPK1 = system: PDPK1
PFTAIRE2 = system: PFTAIRE2
PFTK1 = system: T3, PFTK1
T3 construct: gene CDK14

PHKG1 = system: PHKG1
PHKG2 = system: PHKG2
PIK3C2B = system: PIK3C2B
PIK3C2G = system: PIK3C2G
PIK3CA = system: PIK3CA
PIK3CB = system: PIK3CB
PIK3CD = system: PIK3CD
PIK3CG = system: PIK3CG
PIK4CB = system: T4, PIK4CB
T4 construct: gene PI4KB

PIKFYVE = system: PIKFYVE
PIM1 = system: PIM1
PIM2 = system: PIM2
PIM3 = system: PIM3
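Further: KINOMEscan kinase panel screen.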

| Compound | %Inh (PCTK2) [%] | %Inh (PCTK3) [%] | %Inh (PDGFRA) [%] | %Inh (PDGFRB) [%] | %Inh (PDPK1) [%] | %Inh (PFTAIRE2) [%] | %Inh (PFTK1) [%] | %Inh (PHKG1) [%] | %Inh (PHKG2) [%] | %Inh (PIK3C2B) [%] | %Inh (PIK3C2G) [%] | %Inh (PIK3CA) [%] | %Inh (PIK3CB) [%] | %Inh (PIK3CD) [%] | %Inh (PIK3CG) [%] | %Inh (PIK4CB) [%] | %Inh (PIKFYVE) [%] | %Inh (PIM1) [%] | %Inh (PIM2) [%] | %Inh (PIM3) [%] |
| --- | --- | --- | --- | --- | --- | --- | --- | --- | --- | --- | --- | --- | --- | --- | --- | --- | --- | --- | --- | --- |
| CN1CCN(CCCNc2nccc(-c3c(-c4ccc(F)cc4)nn4cc(C(F)(F)F)ccc34)n2)CC1 [GW621581] | 0 | 12 | 0 | 10 | 3 | 13 | 0 | 0 | 0 | 0 | 3 | 0 | 0 | 10 | 0 | 1 | 95.6 | 10 | 0 | 0 |
| COC(=O)Nc1nc2cc(Oc3ccc(NC(=O)Nc4cc(C(F)(F)F)ccc4F)cn3)ccc2[nH]1.Cl.Cl [GW681170] | 16 | 16 | 94.7 | 99.8 | 0 | 68 | 21 | 0 | 0 | 0 | 0 | 0 | 5 | 0 | 0 | 0 | 0 | 9 | 0 | 0 |
| Fc1ccc(-c2ncn(C3CCNCC3)c2-c2ccnc(Oc3ccc(-c4ccccc4)cc3)n2)cc1 [SB-245391] | 1 | 2 | 23 | 12 | 21 | 13 | 9 | 0 | 0 | 27 | 39 | 40 | 40 | 73 | 39 | 31 | 15 | 23 | 4 | 16 |
| COc1cc(Nc2nccc(-c3c(-c4cccc(NC(=O)c5c(F)cccc5F)c4)nn4ncccc34)n2)cc(OC)c1OC [GSK327238] | 0 | 5 | 90.2 | 100 | 16 | 4 | 5 | 0 | 3 | 0 | 0 | 2 | 3 | 0 | 6 | 0 | 0 | 0 | 0 | 0 |
| Nc1n[nH]c2cnc(-c3ccccc3)cc12 [SB-642124] | 0 | 10 | 0 | 21 | 0 | 3 | 19 | 0 | 0 | 0 | 0 | 0 | 0 | 0 | 0 | 14 | 0 | 38 | 0 | 13 |
| Cl.Cl.NCC(NC(=O)c1cc(-c2ccccc2)c(-c2ccnc3[nH]ccc23)s1)c1ccccc1 (centres unmarked) [GSK1321561] | 0 | 0 | 0 | 45 | 20 | 6 | 17 | 0 | 0 | 0 | 0 | 0 | 0 | 0 | 4 | 0 | 0 | 0 | 0 | 0 |
| Nc1ncc(-c2ccc3nccc(-c4ccncc4)c3c2)cc1S(=O)(=O)N1CCOCC1 [GSK1627798] | 21 | 26 | 0 | 13 | 0 | 39 | 31 | 0 | 0 | 99.5 | 99.1 | 100 | 77 | 94.1 | 99.5 | 96.1 | 0 | 0 | 0 | 0 |
| CC(=O)Nc1nc2cnc(Nc3cc(NC(=O)c4cccc(C5(C#N)CC5)c4Cl)ccc3C)nc2s1 | 9 | 0 | 97.7 | 100 | 1 | 23 | 0 | 12 | 17 | 0 | 27 | 0 | 12 | 14 | 0 | 0 | 0 | 2 | 4 | 0 |
| CN(C)Cc1ccc(-c2ccc3c(Nc4ccc(Oc5ccccn5)cc4)ccnc3c2)o1 [GW567148] | 0 | 0 | 82 | 98.7 | 0 | 0 | 0 | 2 | 0 | 0 | 0 | 0 | 0 | 0 | 0 | 0 | 0 | 0 | 0 | 0 |
| COc1cc2c(cc1OCCN1CCNCC1)ncc1c3ccc(C#N)cc3[nH]c21 | 9 | 0 | 96.4 | 89 | 9 | 53 | 9 | 98.7 | 99.3 | 0 | 0 | 8 | 0 | 3 | 31 | 33 | 14 | 10 | 92.2 | 52 |
